# Source: paper PMC7862700, “An all-to-all approach to the identification of sequence-specific readers for epigenetic DNA modifications on cytosine”
# Legend:
# Assay in all cases: DAPPL (digital affinity profiling via proximity ligation, sequencing); 10 mM Tris-HCl pH 7.5, 50 mM NaCl, 1 mM DTT, 4% glycerol, room temperature, 30 min; GST-TFs on glutathione beads, 16-mer random dsDNA library, 0.1% formaldehyde crosslink after washing; high values mean tight binding
# Conditions in all cases: protein: recombinant; tags: N-terminal GST; dsDNA, one strand shown
# [1] = target: T1, ELK1 (Homo sapiens, UniProt P19419 1-428)
# T1 sequence: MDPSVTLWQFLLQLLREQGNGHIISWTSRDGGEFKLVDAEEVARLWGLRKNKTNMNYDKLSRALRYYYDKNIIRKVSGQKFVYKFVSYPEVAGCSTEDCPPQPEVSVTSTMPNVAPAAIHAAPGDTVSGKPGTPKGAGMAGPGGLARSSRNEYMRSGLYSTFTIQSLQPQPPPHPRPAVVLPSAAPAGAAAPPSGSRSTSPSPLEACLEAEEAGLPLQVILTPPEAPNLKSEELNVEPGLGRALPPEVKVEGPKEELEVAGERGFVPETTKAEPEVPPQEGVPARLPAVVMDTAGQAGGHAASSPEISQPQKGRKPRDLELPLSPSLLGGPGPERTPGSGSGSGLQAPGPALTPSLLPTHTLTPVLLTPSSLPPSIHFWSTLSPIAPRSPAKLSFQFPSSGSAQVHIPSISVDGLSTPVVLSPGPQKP
# In short: (§1)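 A tag-only sample was pooled with DNA-barcoded human transcription factors that had been expressed in yeast as GST fusions and captured on glutathione beads. The pools were incubated for 30 min at room temperature with 200 nmole of a random double-stranded 16-mer DNA library in Tris/NaCl/DTT/glycerol buffer, then washed, crosslinked with 0.1% formaldehyde, proximity-ligated (BsaI/T4 ligase, 1 h, 37 °C), PCR-amplified and sequenced on an Illumina NextSeq500. Binding signal is each hexamer's read frequency for a factor divided by its frequency for the tag-only sample.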
# [2] = target: T2, GABPA (Homo sapiens, UniProt Q06546 1-454)
# T2 sequence: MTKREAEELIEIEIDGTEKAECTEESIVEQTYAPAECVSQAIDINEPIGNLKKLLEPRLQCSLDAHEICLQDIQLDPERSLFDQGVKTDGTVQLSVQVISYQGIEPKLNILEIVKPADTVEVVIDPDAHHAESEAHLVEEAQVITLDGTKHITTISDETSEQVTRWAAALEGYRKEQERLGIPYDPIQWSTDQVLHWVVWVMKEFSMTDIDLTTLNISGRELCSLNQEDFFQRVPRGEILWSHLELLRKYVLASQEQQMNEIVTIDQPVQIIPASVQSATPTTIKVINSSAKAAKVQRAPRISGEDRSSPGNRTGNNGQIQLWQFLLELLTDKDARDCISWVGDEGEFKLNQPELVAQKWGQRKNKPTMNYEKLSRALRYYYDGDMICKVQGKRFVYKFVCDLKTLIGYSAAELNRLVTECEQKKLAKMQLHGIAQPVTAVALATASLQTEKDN
# In short: as §1
# [3] = target: T3, ERG (Homo sapiens, UniProt P11308 1-479)
# T3 sequence: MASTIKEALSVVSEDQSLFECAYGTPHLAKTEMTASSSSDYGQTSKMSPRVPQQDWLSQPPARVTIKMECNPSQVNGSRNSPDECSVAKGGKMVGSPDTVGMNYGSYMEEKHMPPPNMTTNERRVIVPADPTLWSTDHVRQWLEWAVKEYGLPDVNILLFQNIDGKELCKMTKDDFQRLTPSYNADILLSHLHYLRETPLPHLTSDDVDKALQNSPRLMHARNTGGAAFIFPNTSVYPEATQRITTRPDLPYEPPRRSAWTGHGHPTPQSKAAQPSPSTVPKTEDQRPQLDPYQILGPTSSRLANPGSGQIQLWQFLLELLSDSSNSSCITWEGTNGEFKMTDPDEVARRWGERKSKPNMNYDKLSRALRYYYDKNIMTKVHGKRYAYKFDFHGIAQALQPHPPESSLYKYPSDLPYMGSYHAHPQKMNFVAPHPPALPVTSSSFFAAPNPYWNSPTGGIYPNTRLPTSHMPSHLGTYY
# In short: as §1
# [4] = target: ELF1 (Homo sapiens, UniProt P32519 1-619)
# In short: as §1
# [5] = target: SPIB (Homo sapiens, UniProt Q01892 1-262)
# In short: as §1
# [6] = target: T4, FEV (Homo sapiens, UniProt Q99581 1-238)
# T4 sequence: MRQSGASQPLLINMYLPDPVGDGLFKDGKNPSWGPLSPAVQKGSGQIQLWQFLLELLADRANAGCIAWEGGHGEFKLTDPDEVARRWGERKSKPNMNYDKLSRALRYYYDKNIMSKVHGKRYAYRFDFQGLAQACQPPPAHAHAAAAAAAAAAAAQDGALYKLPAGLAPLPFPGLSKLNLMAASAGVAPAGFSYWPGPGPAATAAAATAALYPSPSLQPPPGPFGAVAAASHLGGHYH
# In short: as §1
# [7] = target: ETV5 (Homo sapiens, UniProt P41161 1-510)
# In short: as §1
# [8] = target: ELF4 (Homo sapiens, UniProt Q99607 1-663)
# In short: as §1
# [9] = target: T5, ELK4 (Homo sapiens, UniProt P28324-2 1-405)
# T5 sequence: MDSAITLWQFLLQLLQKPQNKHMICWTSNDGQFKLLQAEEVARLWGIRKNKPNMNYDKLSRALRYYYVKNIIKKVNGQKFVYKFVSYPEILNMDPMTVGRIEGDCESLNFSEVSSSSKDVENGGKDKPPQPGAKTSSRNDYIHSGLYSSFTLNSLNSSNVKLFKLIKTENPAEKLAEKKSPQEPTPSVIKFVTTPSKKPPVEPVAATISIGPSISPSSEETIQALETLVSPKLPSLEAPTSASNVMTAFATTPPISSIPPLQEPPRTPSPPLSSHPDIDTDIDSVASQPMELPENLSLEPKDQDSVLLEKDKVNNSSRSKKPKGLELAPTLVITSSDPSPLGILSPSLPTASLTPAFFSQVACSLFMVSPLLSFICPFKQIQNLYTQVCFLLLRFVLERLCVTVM
# In short: as §1
# [10] = target: T6, ETV2 (Homo sapiens, UniProt O00321 1-342)
# T6 sequence: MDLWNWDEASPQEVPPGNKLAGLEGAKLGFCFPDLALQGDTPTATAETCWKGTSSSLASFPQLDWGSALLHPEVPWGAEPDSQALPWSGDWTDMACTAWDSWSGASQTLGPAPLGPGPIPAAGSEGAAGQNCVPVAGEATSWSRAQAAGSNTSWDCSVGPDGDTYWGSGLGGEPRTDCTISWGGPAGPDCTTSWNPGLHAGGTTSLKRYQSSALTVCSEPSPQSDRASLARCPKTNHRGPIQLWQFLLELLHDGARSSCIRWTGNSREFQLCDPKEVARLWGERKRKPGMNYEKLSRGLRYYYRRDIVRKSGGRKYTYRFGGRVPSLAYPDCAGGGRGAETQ
# In short: as §1
# [11] = target: T7, ELF3 (Homo sapiens, UniProt P78545 1-371)
# T7 sequence: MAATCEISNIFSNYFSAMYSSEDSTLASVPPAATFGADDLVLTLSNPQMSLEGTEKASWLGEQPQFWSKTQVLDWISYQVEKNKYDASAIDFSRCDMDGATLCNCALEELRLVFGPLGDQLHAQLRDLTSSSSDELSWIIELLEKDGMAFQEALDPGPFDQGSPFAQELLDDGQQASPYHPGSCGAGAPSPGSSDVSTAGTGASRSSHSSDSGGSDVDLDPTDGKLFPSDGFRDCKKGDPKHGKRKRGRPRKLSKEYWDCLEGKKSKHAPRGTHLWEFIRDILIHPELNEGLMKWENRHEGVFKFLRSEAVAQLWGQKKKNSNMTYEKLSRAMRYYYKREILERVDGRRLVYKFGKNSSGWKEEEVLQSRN
# In short: as §1
# [12] = target: ETV1 (Homo sapiens, UniProt P50549 1-477)
# In short: as §1
# [13] = target: T8, ERF (Homo sapiens, UniProt P50548 1-548)
# T8 sequence: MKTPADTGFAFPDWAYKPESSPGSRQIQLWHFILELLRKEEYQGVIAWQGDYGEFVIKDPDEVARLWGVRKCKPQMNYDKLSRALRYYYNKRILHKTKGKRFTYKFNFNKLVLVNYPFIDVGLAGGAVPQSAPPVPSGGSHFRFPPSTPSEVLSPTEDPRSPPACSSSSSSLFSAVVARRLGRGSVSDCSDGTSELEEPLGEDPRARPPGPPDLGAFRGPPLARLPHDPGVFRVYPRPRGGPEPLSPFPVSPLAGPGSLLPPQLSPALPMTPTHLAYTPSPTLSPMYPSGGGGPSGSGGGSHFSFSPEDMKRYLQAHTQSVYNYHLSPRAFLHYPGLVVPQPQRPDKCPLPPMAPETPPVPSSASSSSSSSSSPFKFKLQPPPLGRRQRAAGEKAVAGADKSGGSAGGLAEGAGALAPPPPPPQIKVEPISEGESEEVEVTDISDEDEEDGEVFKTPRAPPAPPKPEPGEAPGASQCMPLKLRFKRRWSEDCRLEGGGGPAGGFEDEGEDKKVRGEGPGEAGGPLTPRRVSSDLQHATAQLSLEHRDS
# In short: as §1
# [14] = target: T9, ETV3L (Homo sapiens, UniProt Q6ZN32 1-361)
# T9 sequence: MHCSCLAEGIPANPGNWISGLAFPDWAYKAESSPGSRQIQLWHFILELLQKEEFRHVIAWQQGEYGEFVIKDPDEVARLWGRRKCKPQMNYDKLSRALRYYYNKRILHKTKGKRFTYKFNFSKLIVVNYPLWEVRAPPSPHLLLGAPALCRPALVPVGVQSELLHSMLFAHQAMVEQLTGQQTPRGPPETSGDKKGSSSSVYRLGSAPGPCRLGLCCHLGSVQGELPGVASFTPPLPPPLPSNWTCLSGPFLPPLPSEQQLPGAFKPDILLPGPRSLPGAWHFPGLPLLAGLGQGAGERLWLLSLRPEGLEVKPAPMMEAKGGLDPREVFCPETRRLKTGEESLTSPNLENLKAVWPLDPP
# In short: as §1
# [15] = target: T10, ETS2 (Homo sapiens, UniProt P15036 1-469)
# T10 sequence: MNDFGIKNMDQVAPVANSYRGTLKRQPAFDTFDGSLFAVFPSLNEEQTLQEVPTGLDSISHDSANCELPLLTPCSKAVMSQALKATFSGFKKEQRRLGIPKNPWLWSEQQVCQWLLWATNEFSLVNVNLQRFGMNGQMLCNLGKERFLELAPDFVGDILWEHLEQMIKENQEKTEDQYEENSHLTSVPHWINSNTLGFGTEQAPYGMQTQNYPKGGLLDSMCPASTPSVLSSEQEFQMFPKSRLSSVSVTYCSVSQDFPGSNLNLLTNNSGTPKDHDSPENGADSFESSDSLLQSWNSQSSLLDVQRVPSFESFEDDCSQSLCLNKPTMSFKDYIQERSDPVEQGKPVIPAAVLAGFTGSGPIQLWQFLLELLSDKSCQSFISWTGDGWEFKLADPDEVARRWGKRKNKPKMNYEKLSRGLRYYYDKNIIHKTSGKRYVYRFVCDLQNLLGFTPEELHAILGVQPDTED
# In short: as §1
# [16] = target: T11, SPDEF (Homo sapiens, UniProt O95238 1-335)
# T11 sequence: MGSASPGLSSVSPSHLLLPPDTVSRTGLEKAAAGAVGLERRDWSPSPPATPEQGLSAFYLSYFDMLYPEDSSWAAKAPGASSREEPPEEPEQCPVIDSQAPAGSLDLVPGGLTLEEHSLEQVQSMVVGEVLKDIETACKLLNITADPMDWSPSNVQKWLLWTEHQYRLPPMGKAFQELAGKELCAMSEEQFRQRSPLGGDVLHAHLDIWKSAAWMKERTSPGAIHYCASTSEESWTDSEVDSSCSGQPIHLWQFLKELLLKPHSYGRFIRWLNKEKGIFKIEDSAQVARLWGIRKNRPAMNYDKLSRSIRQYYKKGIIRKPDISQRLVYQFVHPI
# In short: as §1
# [17] = target: T12, ETV7 (Homo sapiens, UniProt Q9Y603 1-341)
# T12 sequence: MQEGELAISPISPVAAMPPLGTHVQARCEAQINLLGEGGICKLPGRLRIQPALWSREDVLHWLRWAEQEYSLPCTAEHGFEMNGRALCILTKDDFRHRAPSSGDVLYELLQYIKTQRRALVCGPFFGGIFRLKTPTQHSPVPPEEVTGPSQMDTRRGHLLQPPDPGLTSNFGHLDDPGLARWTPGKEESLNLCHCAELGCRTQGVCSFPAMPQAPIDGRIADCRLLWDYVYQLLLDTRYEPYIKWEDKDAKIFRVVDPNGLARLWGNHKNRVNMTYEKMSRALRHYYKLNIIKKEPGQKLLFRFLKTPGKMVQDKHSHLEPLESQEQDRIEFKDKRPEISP
# In short: as §1
# [18] = target: T13, ETV3 (Homo sapiens, UniProt P41162-2 1-143)
# T13 sequence: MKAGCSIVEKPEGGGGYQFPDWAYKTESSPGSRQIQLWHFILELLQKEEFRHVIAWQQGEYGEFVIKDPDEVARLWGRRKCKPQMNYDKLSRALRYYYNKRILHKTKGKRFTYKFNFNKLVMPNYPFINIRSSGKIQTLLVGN
# In short: as §1
# [19] = target: ETV6 (Homo sapiens, UniProt P41212 1-452)
# In short: as §1
# Sequence of SPIB (Q01892 whole entry): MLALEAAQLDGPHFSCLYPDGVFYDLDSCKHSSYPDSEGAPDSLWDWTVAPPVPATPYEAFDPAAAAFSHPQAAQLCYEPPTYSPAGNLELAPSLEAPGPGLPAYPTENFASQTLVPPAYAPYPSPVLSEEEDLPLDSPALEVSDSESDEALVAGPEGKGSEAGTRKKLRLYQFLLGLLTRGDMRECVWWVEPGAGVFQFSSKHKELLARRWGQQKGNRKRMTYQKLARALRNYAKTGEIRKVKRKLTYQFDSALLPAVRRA
# Sequence of ETV6 (P41212 whole entry): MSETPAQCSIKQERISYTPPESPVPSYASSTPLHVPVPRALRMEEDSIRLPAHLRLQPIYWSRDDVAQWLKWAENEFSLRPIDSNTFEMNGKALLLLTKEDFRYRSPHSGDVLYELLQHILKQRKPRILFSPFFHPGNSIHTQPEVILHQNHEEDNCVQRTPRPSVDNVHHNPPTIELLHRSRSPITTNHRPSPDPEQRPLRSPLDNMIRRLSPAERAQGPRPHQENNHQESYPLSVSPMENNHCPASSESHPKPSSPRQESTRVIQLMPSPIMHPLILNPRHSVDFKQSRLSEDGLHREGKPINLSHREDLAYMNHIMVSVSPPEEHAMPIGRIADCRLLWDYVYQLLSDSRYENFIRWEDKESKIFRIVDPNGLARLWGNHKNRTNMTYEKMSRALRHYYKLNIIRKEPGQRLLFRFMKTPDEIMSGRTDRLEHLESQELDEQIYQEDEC
# Sequence of ETV1 (P50549 whole entry): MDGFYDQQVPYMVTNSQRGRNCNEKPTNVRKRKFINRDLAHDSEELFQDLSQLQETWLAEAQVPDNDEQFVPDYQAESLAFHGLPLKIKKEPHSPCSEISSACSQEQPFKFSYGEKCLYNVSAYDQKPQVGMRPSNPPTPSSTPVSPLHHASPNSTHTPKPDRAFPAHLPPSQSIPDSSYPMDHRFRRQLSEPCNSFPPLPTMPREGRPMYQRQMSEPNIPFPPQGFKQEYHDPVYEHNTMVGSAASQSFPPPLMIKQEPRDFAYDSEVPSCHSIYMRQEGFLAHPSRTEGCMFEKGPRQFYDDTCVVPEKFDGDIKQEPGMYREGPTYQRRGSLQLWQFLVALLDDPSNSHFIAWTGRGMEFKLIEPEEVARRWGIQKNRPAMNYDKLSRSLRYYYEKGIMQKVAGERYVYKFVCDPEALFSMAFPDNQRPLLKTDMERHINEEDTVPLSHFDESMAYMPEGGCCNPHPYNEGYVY
# Sequence of ELF1 (P32519 whole entry): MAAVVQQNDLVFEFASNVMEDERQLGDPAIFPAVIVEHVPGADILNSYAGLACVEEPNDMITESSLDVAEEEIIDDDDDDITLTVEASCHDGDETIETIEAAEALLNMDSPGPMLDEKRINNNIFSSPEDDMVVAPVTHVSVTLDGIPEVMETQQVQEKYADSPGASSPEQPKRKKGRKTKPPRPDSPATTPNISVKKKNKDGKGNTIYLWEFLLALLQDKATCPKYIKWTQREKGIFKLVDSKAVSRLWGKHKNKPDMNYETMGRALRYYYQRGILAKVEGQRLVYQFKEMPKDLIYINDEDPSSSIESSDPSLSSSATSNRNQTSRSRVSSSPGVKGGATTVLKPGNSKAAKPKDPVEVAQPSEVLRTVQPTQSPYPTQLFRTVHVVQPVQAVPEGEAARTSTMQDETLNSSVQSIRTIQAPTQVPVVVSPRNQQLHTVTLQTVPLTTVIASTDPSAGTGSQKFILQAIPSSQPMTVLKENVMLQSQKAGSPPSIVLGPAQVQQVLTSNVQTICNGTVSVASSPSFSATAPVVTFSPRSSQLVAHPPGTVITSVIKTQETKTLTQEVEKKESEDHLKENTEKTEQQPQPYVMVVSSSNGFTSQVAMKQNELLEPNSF
# Sequence of ELF4 (Q99607 whole entry): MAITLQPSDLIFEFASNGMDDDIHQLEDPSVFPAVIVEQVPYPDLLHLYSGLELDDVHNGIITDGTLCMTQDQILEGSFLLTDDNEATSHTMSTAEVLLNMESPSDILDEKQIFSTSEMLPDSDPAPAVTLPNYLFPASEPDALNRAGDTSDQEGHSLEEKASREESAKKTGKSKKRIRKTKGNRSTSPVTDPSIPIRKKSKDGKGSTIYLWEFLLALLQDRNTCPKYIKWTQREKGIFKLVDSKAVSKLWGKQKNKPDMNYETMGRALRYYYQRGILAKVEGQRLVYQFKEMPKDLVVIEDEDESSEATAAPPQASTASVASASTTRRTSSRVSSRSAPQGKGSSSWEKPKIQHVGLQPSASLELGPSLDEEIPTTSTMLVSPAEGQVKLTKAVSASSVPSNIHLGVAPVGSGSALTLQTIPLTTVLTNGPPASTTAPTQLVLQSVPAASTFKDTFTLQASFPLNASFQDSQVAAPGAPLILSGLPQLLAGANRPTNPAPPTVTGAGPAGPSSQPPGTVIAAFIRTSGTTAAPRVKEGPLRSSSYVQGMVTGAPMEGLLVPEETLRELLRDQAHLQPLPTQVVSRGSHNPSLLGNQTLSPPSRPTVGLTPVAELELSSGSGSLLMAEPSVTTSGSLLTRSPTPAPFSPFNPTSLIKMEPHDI
# Sequence of ETV5 (P41161 whole entry): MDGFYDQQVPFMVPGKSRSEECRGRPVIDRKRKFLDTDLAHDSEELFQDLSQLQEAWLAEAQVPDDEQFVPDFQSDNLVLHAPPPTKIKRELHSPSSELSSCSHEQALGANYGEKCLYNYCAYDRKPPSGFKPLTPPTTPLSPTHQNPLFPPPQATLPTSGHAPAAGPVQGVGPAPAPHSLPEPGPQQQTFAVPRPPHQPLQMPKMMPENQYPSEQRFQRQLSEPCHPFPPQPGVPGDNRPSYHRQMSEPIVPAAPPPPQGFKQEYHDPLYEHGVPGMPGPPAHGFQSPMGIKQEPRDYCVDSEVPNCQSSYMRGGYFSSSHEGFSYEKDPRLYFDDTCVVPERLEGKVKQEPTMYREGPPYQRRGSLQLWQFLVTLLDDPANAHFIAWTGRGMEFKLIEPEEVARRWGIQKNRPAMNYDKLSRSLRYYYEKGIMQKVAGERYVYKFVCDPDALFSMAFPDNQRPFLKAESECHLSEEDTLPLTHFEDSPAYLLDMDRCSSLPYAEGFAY
sequence,measurement,setting,value
ATCAAA,binding signal,[1],"1.05 fold enrichment (6-mer frequency, TF over GST control)"
same,binding signal,[2],"1.13 fold enrichment (6-mer frequency, TF over GST control)"
same,binding signal,[3],"1.11 fold enrichment (6-mer frequency, TF over GST control)"
same,binding signal,[4],"1.07 fold enrichment (6-mer frequency, TF over GST control)"
same,binding signal,[5],"1.02 fold enrichment (6-mer frequency, TF over GST control)"
same,binding signal,[6],"1.03 fold enrichment (6-mer frequency, TF over GST control)"
same,binding signal,[7],"1.06 fold enrichment (6-mer frequency, TF over GST control)"
same,binding signal,[8],"1.12 fold enrichment (6-mer frequency, TF over GST control)"
same,binding signal,[9],"1.1 fold enrichment (6-mer frequency, TF over GST control)"
same,binding signal,[10],"1.11 fold enrichment (6-mer frequency, TF over GST control)"
same,binding signal,[11],"1.04 fold enrichment (6-mer frequency, TF over GST control)"
same,binding signal,[12],"1.15 fold enrichment (6-mer frequency, TF over GST control)"
same,binding signal,[13],"1.08 fold enrichment (6-mer frequency, TF over GST control)"
same,binding signal,[14],"1.08 fold enrichment (6-mer frequency, TF over GST control)"
same,binding signal,[15],"1.07 fold enrichment (6-mer frequency, TF over GST control)"
same,binding signal,[16],"1.06 fold enrichment (6-mer frequency, TF over GST control)"
same,binding signal,[17],"1.1 fold enrichment (6-mer frequency, TF over GST control)"
same,binding signal,[18],"1.01 fold enrichment (6-mer frequency, TF over GST control)"
same,binding signal,[19],"1.07 fold enrichment (6-mer frequency, TF over GST control)"
